Most compounds without a hit are left out; they make up all but 21% or so of the library.
Pf growth 48h – P. falciparum growth inhibition at 48 hours (one generation). P. falciparum luciferase growth in erythrocytes, 48 h. Potency, µM (highest dose often 28.7 µM), actives largely listed as inhibitors. 310,000 compounds, 5.9% hits. AID 504832
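In quantitative HTS format, infected erythrocytes bearing luciferase-reporter parasites were treated for a single generation at 37 C. Luminescence after adding detection reagent served as the growth measure.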
CHX counter – counter-screen hit for Shiga toxin inhibitors, cycloheximide; max response, %; cell reporter, cycloheximide protein synthesis inhibition counterscreen; 300,000 compounds, 12% hits; in the data active = max response mostly above about 13%, no sharp cut-off; inactive = mostly below about 14%; also: read at 38.3 µM for the half of the compounds with a filed dose
Pf growth 96h – P. falciparum growth inhibition at 96 hours | Potency, µM (doses to about 28.7 µM), usual class: inhibitors | 320,000 compounds, 6.9% hits | P. falciparum luciferase reporter growth, 96 h
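Delayed-death screen, second-generation endpoint: infected erythrocytes, 2% hematocrit, 0.05% parasitemia final; 96 hours at 37 C, 5% CO2; luciferase detection reagent; luminescence decrease equals reduced growth.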
Shiga inhibitor – inhibitors of Shiga toxin in Vero cells; Vero cells, Shiga toxin protein synthesis inhibition reporter; inhibition, % at 38.7 µM; 290,000 compounds, 9.2% hits; AID 2315; in the data active = inhibition mostly above about 28%, no sharp cut-off; inactive = mostly below about 43%
Numbers stand for hits; – = inactive; ? = inconclusive; · = not tested or not shown; [ ] = remark or other dose. Unless noted, calls follow the shape of the dose curve; as a rule, active = well fitted inhibition curve with a large enough effect; inconclusive = small, poorly fitted or top-dose-only effect, or another doubt; inactive = no such curve, though single readings can be large or run the other way.

SMILES	Pf growth 48h	CHX counter	Pf growth 96h	Shiga inhibitor
Cc1cc(NC(=O)CSc2nnc(C3CC3)n2N)c([N+](=O)[O-])cc1C	–	–	–	–
Cc1cc(Cl)c2oc(C(=O)N(C)CCc3cnn(C)c3)c(C)c2c1	–	–	10µM	–
CCOc1ccc(S(=O)(=O)N(CC)CC(=O)NCc2cccnc2)cc1	–	–	11.7µM	–
CC(OC(=O)c1cccnc1Cl)C(=O)NCc1ccccc1 (configuration not stated)	–	·	–	·
CC(C)c1cc2c(s1)c1cnn(Cc3ccccc3F)c(=O)c1n2C	·	–	·	–
O=C(O)C1CCC(c2ccc(-c3ccccc3)cc2)CC1 (configuration not stated)	–	73	–	116
CCOC(=O)c1cnc(-n2cc(C)cn2)nc1Nc1ccccc1OC	–	–	·	–
O=C(Nc1nc(-c2ccc(F)c(F)c2)cs1)c1ccc(OCC2CCCO2)cc1 (configuration not stated)	–	–	–	–
COCCCNC(=S)N1CCN(c2nc3ccccc3s2)CC1	–	13.7	–	–
O=C(N/N=C/c1cc(Br)c(Br)o1)c1ccc2c(c1)OCCO2	–	28	–	60
CCCCn1c(N)c(N(CC(C)C)C(=O)c2ccc([N+](=O)[O-])o2)c(=O)[nH]c1=O	–	·	?	·
Cc1c(C)c2ccc(OC(C)C(=O)NCCc3c[nH]c4ccccc34)cc2oc1=O (configuration not stated)	?	–	?	–
O=C(Nn1cnc2ccccc2c1=O)c1ccc([N+](=O)[O-])cc1	–	–	–	–
Cc1oc(-c2cccc3ccccc23)nc1CN1CCC[C@H]1CO	?	–	–	–
COc1ccc(C2CC(=O)Oc3c(C(CCN4CCCC(C)C4)c4cc(OC)c(OC)c(OC)c4)c(OC)cc(OC)c32)cc1 (configuration not stated)	·	–	·	–
Cc1ccc(C(=O)c2cc(Br)ccc2N)cc1	–	22	1.7µM	45
OC(CNCc1ccco1)COc1ccccc1 (configuration not stated)	–	–	–	–
COc1ccc(CCC(C)NCCc2ccc(Cl)cc2Cl)cc1 (configuration not stated)	?	–	–	–
O=S1(=O)N=C(Nc2ccc(N3CCOCC3)cc2)c2ccccc21	–	–	–	–
O=C(NCC1CCCO1)c1ccc2c(=O)n(CC3CCCO3)c(SCC(=O)N3CCCC3)nc2c1 (configuration not stated)	?	–	?	–
CN1C(=O)CSc2ccc(NC(=O)N3CCN(c4ccccc4)CC3)cc21	?	–	–	–
COc1ccc(C(CNc2ccc(C(F)(F)F)cn2)N(C)C)cc1OC (configuration not stated)	–	–	?	–
CC(=O)NCC(=O)OCC(=O)Nc1nc(-c2ccccc2)cs1	–	16	–	63
O=C(CN1CC[n+]2c(-c3ccccc3)csc21)c1ccc(Br)cc1	7.4µM	–	?	–
COc1ccc(NS(=O)(=O)c2cccc(C(=O)N/N=C/c3cn(-c4ccccc4)nc3-c3ccc(OC)cc3)c2)cc1	2.3µM	–	?	–
SMILES	Pf growth 48h	CHX counter	Pf growth 96h	Shiga inhibitor
Cc1[nH]c2ccccc2c1/C=C/c1nc2ccccc2c(=O)[nH]1	?	53	?	84
CCOc1cc(/C=N/NC(=O)c2ccc3c(c2)OCCO3)cc(Br)c1O	–	12	–	77
COc1cccc(CN2CCN(Cc3ccc(OC)c(OC)c3)CC2CCO)c1 (configuration not stated)	–	–	9.3µM	–
COc1ccc(NC(=O)CN(C)C(=O)CCC2CCCC2)cc1	–	–	–	–
Cc1sc2ncnc(Nc3ccc(O)cc3)c2c1C	–	–	?	–
COc1ccc(CNC(=O)C2CCN(S(=O)(=O)c3cccc4nonc34)CC2)cc1	–	–	–	–
CC(C)CC1c2[nH]c3ccccc3c2CCN1C(=O)c1cnccn1 (configuration not stated)	?	51	?	76
C[C@H](NC(=O)c1cc2c([nH]c3ccccc32)c(-c2ccccc2)n1)C(=O)O	?	–	?	–
O=C(Nc1ccccc1-c1ccccc1NC(=O)c1ccco1)c1ccco1	10µM	–	?	–
Cc1ccccc1OCC(=O)NNC(=O)c1ccoc1C	–	·	–	·
Cc1ccc(CNC(=O)C(CC(C)C)OC(=O)c2ccco2)cc1 (configuration not stated)	–	–	–	–
CCOCCCNC(=O)CCCOc1ccccc1	–	–	4.65µM	–
CN(C)c1ccc(CNCCC(Cc2ccccc2)c2ccco2)cc1 (configuration not stated)	?	–	9.3µM	–
COc1ccc(Cl)cc1NC(=S)NCc1ccco1	–	–	–	–
CCc1c(C)sc(NC(=O)Cc2ccccc2OC)c1C(=O)N1CCOCC1	–	–	–	–
Cc1cccc(NC(=S)N/N=C/c2ccc(Cl)c([N+](=O)[O-])c2)c1	–	–	–	–
O=S(=O)(NCc1csc(-c2cccnc2)n1)c1ccc2c(c1)OCCO2	–	–	2.9µM	–
Cc1cccc(C(=O)N/N=C/c2coc3ccccc3c2=O)c1	–	–	–	–
Cc1nn(-c2ccccc2)c(Cl)c1/C=N/N1CCN(c2ccccn2)CC1	–	–	–	–
O=[N+]([O-])c1ccccc1NC(=S)N/N=C/c1ccc(O)c(O)c1	–	22	–	74
CCn1c(O)c(N=NC(=O)CNC(=O)c2ccco2)c2ccccc21	–	–	–	–
CCOC(=O)/C=C/C(=O)Nc1ccccc1-c1ccccc1NC(=O)/C=C/C(=O)OCC	4.7µM	33	?	–
Nc1cc(=O)[nH]c2nnc(SCC(=O)Nc3cccc4ccccc34)n12	–	–	7.4µM	–
CCCOc1ccccc1N/C(=N/c1nc(C)cc(C)n1)NC(=O)Nc1ccc(Cl)cc1	13.1µM	–	–	–
Cc1[nH]n(-c2cccc([N+](=O)[O-])c2)c(=O)c1-c1ccccc1	?	–	13µM	–
SMILES	Pf growth 48h	CHX counter	Pf growth 96h	Shiga inhibitor
Cc1ccc(/C=N/n2c(C)nnc2C)o1	–	–	–	–
COc1ccc(-c2cc(=O)oc3cc(OCC(=O)N4C[C@H]5C[C@@H](C4)c4cccc(=O)n4C5)ccc23)cc1	?	–	?	–
CC(=O)Nc1ccc(S(=O)(=O)N2CCN(c3ccc([N+](=O)[O-])cc3)CC2)cc1	?	–	–	–
CC(C)(C)C(=O)NC(=S)Nc1ccc(F)cc1	–	31	?	87
CN1CCN(/N=C/c2cccc(Cl)c2Cl)CC1	–	28.7	–	41.2
O=C(C1=C[C@@H](c2ccc(Br)cc2)C[C@@H](OCCCCO)O1)N1CCN(Cc2ccc3c(c2)OCO3)CC1	4.1µM	–	4.1µM	–
Cc1ccc(S(=O)(=O)NCCC(=O)N2CCCCCCC2)cc1C	–	·	?	·
CCCCN(C(=O)c1ccc([N+](=O)[O-])s1)c1c(N)n(CC(C)C)c(=O)[nH]c1=O	–	·	–	·
COc1ccc(OCCC(=O)Nc2nccs2)cc1	–	–	–	–
COc1ccc(S(N)(=O)=O)cc1C(=O)OCCCOc1ccc(F)cc1	–[0.00184 µM]	–	–	–
CCC(C)(C)NC(=O)C(c1ccc(F)cc1)N(CCOC)C(=O)CCC(=O)Nc1nccs1 (configuration not stated)	–	–	–	–
CC1=Nc2ccccc2N=C(NC(=O)c2ccccc2)C1c1ccccc1 (configuration not stated)	4.15µM	–	?	–
O=C(Nc1cccc(Cl)c1)Nc1ccccc1-n1ccnc1	?	–	12µM	–
